According to ChEMBL document CHEMBL4513216, “Probing the Open Global Health Chemical Diversity Library for Multistage-Active Starting Points for Next-Generation Antimalarials” (ACS Infect Dis, 2020):
The whole screen tested about 68,000 compounds, of which about 2,700 (4%) showed an effect of 50% or more. What follows is part of a selection rich in strong results, with near analogues and random picks from the rest.

Each compound was assayed on Plasmodium berghei (assay: Screen against P. berghei liver stage (PbLuc), transformed with Luciferase, at 2uM). Settings: tested at 2 uM.
Format: functional, HepG2

| Compound | INHIBITION [%] |
| --- | --- |
| CC(=O)N1CCc2nc(N3CCCC3)nc(C)c2C1 | 15.57 |
| NC(=O)CC1CCN(C(=O)NCc2ccc(-c3ccn[nH]3)cc2)CC1 | 7.13 |
| Cc1cccc2nc(CN3CCCC3Cn3cncn3)cn12 (stereo not given) | 78.28 |
| COc1ccc(-c2nnc(SCC(=O)NCC(C)C)[nH]2)c(OC)c1 | -8.24 |
| CCc1cc(CNCc2ccccc2N(C)C2CCN(C)CC2)on1 | -19.27 |
| O=c1c2cnc(N3CCCCC3)nc2ccn1Cc1ccco1 | -77.67 |
| CCOCC1c2c(ncn2C)CCN1C(=O)c1cscn1 (stereo not given) | 16.78 |
| O=C(NC1CCC1)[C@@H]1C[C@@H]2CCN(CCc3ccccc3)C[C@H]2O1 | -39.67 |
| COc1ccc(C(=O)NCc2cccnc2N2CCOCC2)o1 | -49.51 |
| COc1ccc(C(=O)NS(=O)(=O)c2cncc(Br)c2)cc1 | 53.12 |
| COc1ccc(CN2CCO[C@H]3[C@H](Oc4ccccn4)CC[C@@H]32)cc1 | -0.68 |
| COCC(=O)NC[C@H]1C[C@@H]2CCN1C[C@@H]2c1cc(-c2cccs2)nn1C | 27.65 |
| COCCN1CCOCC2(CCN(c3cnccn3)CC2)C1 | 50.85 |
| Cc1cc(C(=O)N2CCC3(CC2)CC(c2cccnc2)C(=O)N3)no1 (stereo not given) | 12.68 |
| COc1ccccc1C1CC(=O)Nc2nc(N3CCCCC3)sc21 (stereo not given) | -71.12 |
| Clc1cncc(NCc2cccc(COC3CCOCC3)c2)n1 | -0.39 |
| CCOCC(=O)N1CCC(Oc2ccc(Cl)cn2)CC1 | -4.69 |
| CN(C)C(=O)c1cccc(CN2CCOC(Cn3cccn3)C2)c1 (stereo not given) | -21.39 |
| O=C([C@H]1COC[C@H]2CN(C3CCOCC3)C[C@H]21)N1CCCO1 | -17.39 |
| Cc1nc(NCc2nncn2C2CC2)c2c(CC(C)C)csc2n1 | 36.86 |
| CC(C)(C)n1ncc2c(=O)[nH]c(N3CCN(CC(F)F)CC3)nc21 | 66.74 |
| CCSC(C)C(=O)N1CCC(c2nn(C)c(=O)n2-c2ccccc2)CC1 (stereo not given) | -45.11 |
| CCCN1CCN(Cc2cccc(OC(C)C)c2)[C@H]2CS(=O)(=O)C[C@H]21 | 5.86 |
| CC(C)c1nccn1C1CCCN(C(=O)c2ccsc2)C1 (stereo not given) | -12.41 |
| Cc1nc2[nH]cnc(NCCN3CCCC3)c-2n1 | -20.68 |
| COCC[C@]1(O)CCN(Cc2ccccn2)C[C@H]1C | 5.39 |
| O=C(NCc1cccnc1)[C@@H]1CC[C@@H]2[C@@H](CCN2c2ncccn2)O1 | 25.5 |
| CO[C@H]1COCCN(C(=O)c2cc(C)oc2C(F)(F)F)C1 | 35.89 |
| CCN(CC)CCN(CC(C)C)c1cc(C(F)(F)F)nc2ncnn12 | -13.12 |
| Cc1nc2c(c(N(C)CC3Cc4ccccc4CN3C)n1)CCNCC2 (stereo not given) | 57.75 |
